PubChem BioAssay (EPA / NIEHS)
Results filed as inconclusive are left out. The source made the active and inactive calls. Rule for the calls, unless noted: active = hit-call score of the fitted dose curve at least 0.9, where 1 is the maximum; inconclusive = response in the unintended direction; inactive = score below 0.9.

Columns and labels:
[1] = TOX21_p53_BLA_p2_viability: Viability Assessment in the Tox21 HCT-116 p53 Agonism Beta-lactamase Assay, Phase 2 (AID 2283591);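 note: actives lower the ATP signal meaning cytotoxicity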
Method in brief: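 HCT-116 p53-bla cells (4000/well) rested 5 h at 37C, then received compounds in DMSO (217-fold dilution) for 16 h at 37C, 5% CO2. After the CCF4 read, CellTiter-Glo was added; ATP luminescence was read after 30 min at room temperature.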

[2] = molecular target: Cellular tumor antigen p53 (Homo sapiens) (UniProt P04637); assay: TOX21_p53_BLA_p2_ratio: Tox21 HCT-116 p53 Agonism Beta-lactamase Assay, Ratio, Phase 2 (AID 2283592)
Method in brief: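 An inducible beta-lactamase reporter in HCT116 cells signals p53 pathway activation. After 16 h chemical exposure at 37C, cells load CCF4-AM substrate for 2 h at room temperature; activity is the cleaved/uncleaved emission ratio relative to DMSO.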

[3] = TOX21_p53_BLA_p3_viability: Viability Assessment in the Tox21 HCT-116 p53 Agonism Beta-lactamase Assay, Phase 3 (AID 2283593);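 note: cells exposed to compound for 16 h before reading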
Method in brief: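 HCT-116 cells (4000/well) rested 5 h at 37C, then got DMSO compounds by pin tool (217-fold dilution) for 16 h at 37C, 5% CO2. After the bla read, CellTiter-Glo was added and luminescence read at 30 min, room temperature.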

[4] = molecular target: Cellular tumor antigen p53 (Homo sapiens) (UniProt P04637); assay: TOX21_p53_BLA_p3_ratio: Tox21 HCT-116 p53 Agonism Beta-lactamase Assay, Ratio, Phase 3 (AID 2283596)
Method in brief: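 HCT116 p53-bla cells (4000/well) given compound in DMSO (217-fold dilution) after 5 h, incubated 16 h at 37C. CCF4-AM substrate 2 h at room temperature; 460/530 nm emission ratio, gain fitted against DMSO.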

[5] = molecular target: Cellular tumor antigen p53 (Homo sapiens) (UniProt P04637); assay: TOX21_p53_BLA_p5_ratio: Tox21 HCT-116 p53 Agonism Beta-lactamase Assay, Ratio, Phase 5 (AID 2283599)
Method in brief: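 HCT-116 cells carrying a p53-inducible beta-lactamase reporter were seeded at 4000 cells/well and dosed after 5 h with compound in DMSO (217-fold dilution). After 16 h at 37C, CCF4-AM substrate was added for 2 h, and the 460/530 nm emission ratio was scored as gain-of-signal versus DMSO.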

[6] = TOX21_p53_BLA_p5_viability: Viability Assessment in the Tox21 HCT-116 p53 Agonism Beta-lactamase Assay, Phase 5 (AID 2283600)
Method in brief: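 Counter-readout for cytotoxicity: ATP-dependent luminescence from CellTiter-Glo, read in the beta-lactamase wells after 30 min at RT, following a 16 h compound exposure at 37C.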

[7] = molecular target: Cellular tumor antigen p53 (Homo sapiens) (UniProt P04637); assay: TOX21_p53_BLA_p4_ratio: Tox21 HCT-116 p53 Agonism Beta-lactamase Assay, Ratio, Phase 4 (AID 2283601)
Method in brief: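 HCT116 cells carrying an inducible beta-lactamase reporter were plated at 4000 cells/well, rested 5 h, then exposed to compounds in DMSO (217-fold dilution) for 16 h at 37C. CCF4-AM substrate was loaded 2 h at room temperature; 460/530 nm emission ratio scored gain-of-signal versus DMSO.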

PGR (gene 5241) [8] = molecular target: PGR (gene 5241) (UniProt P06401); assay: TOX21_PR_BLA_Followup_Agonist_ratio: Tox21 HEK293 Progesterone Receptor (PR) Agonism Beta-lactamase Follow-Up Assay, Ratio (AID 2283933)
Method in brief: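 Agonist-mode follow-up in HEK293T cells carrying a UAS-driven beta-lactamase reporter, grown in 2% charcoal-stripped serum. Compounds act for 16 hr; activity is the ch2/ch1 cleavage ratio, with same-well CellTiter-Glo viability run in parallel.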

PGR (gene 5241) [9] = molecular target: PGR (gene 5241) (UniProt P06401); assay: TOX21_PR_BLA_Followup_Antagonist_ratio: Tox21 HEK293 Progesterone Receptor (PR) Antagonism Beta-lactamase Follow-Up Assay, Ratio (AID 2283934);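 note: PR-UAS-bla HEK293T cells stimulated with 1 nM R5020 agonist for 16 hr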
Method in brief: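 Antagonist mode used 1 nM R5020 (final) as agonist on a beta-lactamase reporter line in HEK293T cells. Activity was taken from the substrate cleavage ratio after 16 hr exposure.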

[10] = TOX21_PR_BLA_Followup_Agonist_viability: Viability Assessment in the Tox21 HEK293 Progesterone Receptor (PR) Agonism Beta-lactamase Follow-Up Assay (AID 2283935);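 note: signal loss means lower viability so actives are cytotoxic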
Method in brief: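 Multiplexed viability counter-screen: ATP-coupled luciferase signal measured after 30 min at room temperature, following 16 hr compound treatment of PR-UAS-bla HEK293T cells grown in charcoal-stripped serum.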

PGR (gene 5241) [11] = molecular target: PGR (gene 5241) (UniProt P06401); assay: TOX21_PR_LUC_Followup_Agonist: Tox21 HEK293 Progesterone Receptor (PR) Agonism Luciferase Follow-Up Assay (AID 2283937; active = hit-call score of the fitted dose curve at least 0.9, where 1 is the maximum; inactive = score below 0.9)
Method in brief: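 Agonist mode: reporter cells carrying PR-A and luciferase are treated 16 h with test compounds at 37C. Luciferase induction is measured by luminescence and fitted upward against DMSO.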

[12] = TOX21_PR_LUC_Followup_Antagonist_viability: Viability Assessment in the Tox21 HEK293 Progesterone Receptor (PR) Antagonism Luciferase Follow-Up Assay (AID 2283940)
Method in brief: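 Cellular ATP, measured with luciferase-coupled CellTiter-Glo, served as the viability endpoint after HEK293-PR-A-luc cells were exposed to test compounds for 16 h at 37C.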

[13] = TOX21_PR_LUC_Followup_Agonist_viability: Viability Assessment in the Tox21 HEK293 Progesterone Receptor (PR) Agonism Luciferase Follow-Up Assay (AID 2283941);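 note: loss of signal means cytotoxicity so actives lower viability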
Method in brief: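 Luminescent ATP quantitation (CellTiter-Glo) serves as the read-out; a drop flags cytotoxic compounds. Cells are HEK293-PR-A-luc grown in 10% charcoal-stripped FBS, plated 3,000/well, and exposed to compound for 16 h.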

Sequence of PGR (gene 5241) (P06401 whole entry, looked up): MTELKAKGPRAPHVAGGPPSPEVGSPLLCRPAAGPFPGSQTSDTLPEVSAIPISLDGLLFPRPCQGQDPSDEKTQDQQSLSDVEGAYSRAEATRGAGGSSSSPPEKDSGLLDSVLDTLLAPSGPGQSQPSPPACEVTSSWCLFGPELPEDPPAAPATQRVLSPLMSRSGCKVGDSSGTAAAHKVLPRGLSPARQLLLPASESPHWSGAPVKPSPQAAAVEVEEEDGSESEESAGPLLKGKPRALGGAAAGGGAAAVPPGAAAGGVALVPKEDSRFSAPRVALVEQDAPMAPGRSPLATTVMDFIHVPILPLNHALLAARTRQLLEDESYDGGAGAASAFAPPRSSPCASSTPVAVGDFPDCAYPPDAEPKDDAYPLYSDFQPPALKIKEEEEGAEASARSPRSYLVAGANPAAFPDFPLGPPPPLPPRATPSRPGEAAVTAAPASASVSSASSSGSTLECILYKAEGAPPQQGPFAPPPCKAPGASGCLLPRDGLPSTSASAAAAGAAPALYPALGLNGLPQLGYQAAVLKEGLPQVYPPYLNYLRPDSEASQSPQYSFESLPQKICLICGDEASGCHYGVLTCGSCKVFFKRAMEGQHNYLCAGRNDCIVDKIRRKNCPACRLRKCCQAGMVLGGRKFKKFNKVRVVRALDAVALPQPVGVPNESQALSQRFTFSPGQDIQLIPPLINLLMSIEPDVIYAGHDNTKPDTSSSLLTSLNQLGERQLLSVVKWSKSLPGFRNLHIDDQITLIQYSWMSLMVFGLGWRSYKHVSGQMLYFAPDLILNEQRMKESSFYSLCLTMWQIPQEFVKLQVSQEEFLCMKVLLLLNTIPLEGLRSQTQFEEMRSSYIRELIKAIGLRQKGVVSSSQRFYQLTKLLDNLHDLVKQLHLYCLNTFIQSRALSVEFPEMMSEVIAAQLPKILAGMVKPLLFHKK
Sequence of Cellular tumor antigen p53 (Homo sapiens) (P04637 whole entry, looked up): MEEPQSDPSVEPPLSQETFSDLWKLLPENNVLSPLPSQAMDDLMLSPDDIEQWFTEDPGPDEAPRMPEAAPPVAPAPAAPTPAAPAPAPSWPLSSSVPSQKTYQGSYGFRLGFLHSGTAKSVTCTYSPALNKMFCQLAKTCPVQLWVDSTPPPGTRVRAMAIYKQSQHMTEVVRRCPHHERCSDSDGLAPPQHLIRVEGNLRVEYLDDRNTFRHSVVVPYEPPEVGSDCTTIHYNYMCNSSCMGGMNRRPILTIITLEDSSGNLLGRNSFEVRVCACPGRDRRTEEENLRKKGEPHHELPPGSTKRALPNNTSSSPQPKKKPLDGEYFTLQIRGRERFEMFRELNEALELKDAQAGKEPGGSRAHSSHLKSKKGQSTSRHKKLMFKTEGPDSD

SMILES	outcome [1]	outcome [2]	outcome [3]	outcome [4]	outcome [5]	outcome [6]	outcome [7]	AC50 [4]	outcome (PGR (gene 5241) [8])	AC50 (PGR (gene 5241) [9])	outcome [10]	outcome (PGR (gene 5241) [11])	outcome [12]	outcome [13]
OCCSCSCCO	inactive	inactive	inactive	inactive	inactive	inactive	inactive	–	–	–	–	–	–	–
CN1C[C@@H](NS(=O)(=O)N(C)C)C[C@@H]2c3cccc4c3c(cn4C)C[C@H]21	inactive	inactive	inactive	inactive	inactive	inactive	inactive	–	–	–	–	–	–	–
C[C@@H]1CN(C2CCC(C#N)(c3ccc(F)cc3)CC2)CC[C@]1(C(=O)O)c1ccccc1 (stereo partly specified)	inactive	inactive	inactive	inactive	inactive	–	inactive	–	–	–	–	–	–	–
C(CCOCC1CO1)COCC1CO1 (stereo unspecified)	inactive	inactive	inactive	–	inactive	inactive	inactive	65.2 µM (active)	–	–	–	–	–	–
NC(=O)CN1CCCC1=O	inactive	inactive	inactive	inactive	inactive	–	inactive	–	–	–	–	–	–	–
CCOP(=S)(OCC)Oc1cc(Cl)c(Br)cc1Cl	inactive	inactive	inactive	inactive	inactive	inactive	inactive	–	inactive	6.49 µM (active)	inactive	inactive	inactive	inactive
